Results on 14 compounds are retold here after PubChem BioAssay.

Experiment [1] is described as follows: inhibitors of TNFa-induced NFkB p65 translocation, primary screen, imaging, HUVEC, MLSMR starter and 10KST1 sets (AID 438).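 For inhibition: signal is the nuclear over cytoplasmic p65 intensity ratio per well.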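 Note: compound added about 3h40 before a 20 min TNFalpha stimulation.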 As to conditions: HUVEC TNFa-induced p65 nuclear translocation; cell count: measured here: nuclei count (cytotoxicity indicator), at 2.08 µM; inhibition: at 2 µM, stronger effect = higher value, 0% TNFa-plus-vehicle, 100% no-TNFa wells.
Experiment [2] can be described thus: inhibitors of mutant huntingtin aggregation, primary screen, imaging, exon1htt(103Q)mCFP cells, high-content imaging (AID 483;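 active = visual image review flags a hit and inhibition of aggregation exceeds 20%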;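 note: compound exposure lasted 3 days before fixation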;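 for nuclei count: percent of the per-plate median nuclei count of sample wells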). The conditions noted are these: exon1htt(103Q)mCFP cell line, aggregate imaging, at 2 µM; inhibition of aggregation: stronger effect = higher value; nuclei count: measured here: cell count, toxicity.
A short description of experiment [3]: inhibitors of E-selectin induction by TNFa, primary screen, imaging, HUVEC, immunofluorescence, MLSMR starter and 10KST1 sets (AID 487;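 active = visually confirmed hit in the image check and inhibition above 20%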;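 for inhibition: signal is fraction of cell area covered by stained E-selectin grains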;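 for nuclei count: 100% = median nuclei count of all wells on the same plate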). The conditions noted are these: HUVEC TNFalpha-induced E-selectin immunofluorescence imaging, at 2 µM; inhibition: stronger effect = higher value; nuclei count: measured here: cell number, toxicity.
Experiment [4] deals with Voltage-gated potassium channel subunit beta-2 (Rattus norvegicus) (UniProt P62483). As to the kind of experiment: KvBeta enzyme negative modulators, primary screen, biochemical, NADPH fluorescence (AID 622;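 active = fluorescence slope higher than the sample average by over 3 SD, cut at about -0.22 in these data, passing the limit was not always enough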;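 note: slope of raw intensity against log time taken from 70 to 1610 s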). The conditions noted are these: recombinant KvBeta, 4-cyanobenzaldehyde reduction, at 10 µM, stronger effect = higher value.
For experiment [5] the target is unchanged. Description: KvBeta positive modulators, primary screen, biochemical, NADPH fluorescence (AID 623;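 active = NADPH fluorescence slope more negative than the mean of all samples by about 3 SD, 99.7% confidence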;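 note: fluorescence intensity change per second fitted from 20 to 320 s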). The conditions noted are these: Recombinant KvBeta, NADPH fluorescence decrease slope, 10 min; at 10 µM; stronger effect = lower value.
Experiment [6] deals with Alpha-2C adrenergic receptor (Homo sapiens) (UniProt P18825). Description: modulators of alpha2C/GIRK thallium flux, primary screen, cell-based, HEK293 alpha2C/GIRK1/2 (AID 624;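 active = fluorescence slope after compound addition differing from the mean of all screened samples at 99.7% confidence, in either direction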;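 note: slope of fluorescence ratio to pre-addition baseline per second over 15 to 24 s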). The conditions noted are these: thallium flux BTC fluorescence, at 10 µM, actives lie on both sides.
Experiment [7] is described as follows: inhibitors of Sendai virus-induced IRF3 signaling, primary screen, TLR/RLR signaling modifier project, cell-based, Sendai virus stimulus, luciferase, 10K MLSCN set (AID 602276;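 active = inhibition at or above 50% at 10 µM; inactive = inhibition below 50%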;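 note: firefly luciferase from ISG56 promoter only with Renilla not read in this screen; 0% = Sendai virus plus DMSO and 100% = medium plus DMSO without virus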). The conditions noted are these: HEK293 RL24 IRF3 luciferase reporter, at 10 µM, stronger effect = higher value. On the technique in general: A reporter such as luciferase makes a cellular process visible.

Experiment [8] in a line: inhibitors of poly I:C-induced TLR3 signaling, primary screen, cell-based, poly I:C stimulus, luciferase, 10K MLSCN set (AID 602277;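 active = inhibition of the reporter signal at or above 50%; inactive = inhibition below 50%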). The conditions noted are these: HEK293-TLR3 RL24 IRF3 luciferase reporter, at 10 µM, stronger effect = higher value.

Activity calls are given as the source filed them.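 Rule for the calls, unless noted: active = inhibition above 20% together with a positive visual image hit; inconclusive = visual image hit but inhibition not above 20%; inactive = no visual image hit.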

Chain of Voltage-gated potassium channel subunit beta-2 (Rattus norvegicus) (P62483 whole entry, looked up): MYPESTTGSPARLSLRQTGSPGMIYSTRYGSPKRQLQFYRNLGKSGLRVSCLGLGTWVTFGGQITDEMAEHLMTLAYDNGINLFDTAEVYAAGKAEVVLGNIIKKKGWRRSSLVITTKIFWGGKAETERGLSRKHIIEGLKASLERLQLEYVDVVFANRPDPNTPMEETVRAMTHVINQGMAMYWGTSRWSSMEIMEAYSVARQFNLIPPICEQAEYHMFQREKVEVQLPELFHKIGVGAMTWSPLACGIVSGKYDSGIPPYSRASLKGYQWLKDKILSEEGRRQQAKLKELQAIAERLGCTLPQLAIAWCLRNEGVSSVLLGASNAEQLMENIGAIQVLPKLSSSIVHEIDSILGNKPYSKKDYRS
Chain of Alpha-2C adrenergic receptor (Homo sapiens) (P18825 whole entry, looked up): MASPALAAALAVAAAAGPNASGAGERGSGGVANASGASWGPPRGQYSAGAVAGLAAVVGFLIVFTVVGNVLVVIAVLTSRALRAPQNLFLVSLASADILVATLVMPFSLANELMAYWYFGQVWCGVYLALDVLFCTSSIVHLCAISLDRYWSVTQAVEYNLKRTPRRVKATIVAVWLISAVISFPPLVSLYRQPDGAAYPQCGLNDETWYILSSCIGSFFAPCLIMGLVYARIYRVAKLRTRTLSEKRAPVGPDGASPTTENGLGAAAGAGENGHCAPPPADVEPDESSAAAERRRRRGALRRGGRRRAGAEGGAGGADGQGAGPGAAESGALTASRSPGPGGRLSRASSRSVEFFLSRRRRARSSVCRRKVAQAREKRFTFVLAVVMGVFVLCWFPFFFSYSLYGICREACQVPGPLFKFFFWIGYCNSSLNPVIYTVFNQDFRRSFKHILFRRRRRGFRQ

On to `COc1ccc(Cn2nnnc2C(c2ccccc2OC)N2CCC(C(N)=O)CC2)cc1` (centres undefined), for which the cell count in experiment [1] worked out at 315. Moreover, the inhibition (usually the relative decrease from the control value, in per cent) in experiment [1] was 4.4% (inactive); in experiment [3], -39.5% (inactive); in experiment [7], 10.7% (inactive); in experiment [8] it was 25.5% (inactive). Moreover, the inhibition of aggregation in experiment [2] was 6.9% (inactive). The nuclei count in experiment [2] stood at 74.4%; in experiment [3], 114%. The fluorescence slope in experiment [4] is -0.604 (inactive). Further, the NADPH fluorescence slope in experiment [5] was -4.2e-05 (inactive). Further, the slope in experiment [6] is 0.00453 (inactive).
As to `O=C(COc1ccccc1Cl)NCc1ccco1`, the cell count in experiment [1] came to 310. Moreover, the inhibition is -13% (inactive) in experiment [1], -27.9% (inactive) in experiment [3], -22.9% (inactive) in experiment [7] and -43.3% (inactive) in experiment [8]. Also, the inhibition of aggregation in experiment [2] was 7.5% (inactive). Besides, the nuclei count in experiment [2] was 92.3%; in experiment [3] it was 115%. Moreover, the fluorescence slope in experiment [4] was -0.488 (inactive). The NADPH fluorescence slope in experiment [5] was -3e-05 (inactive). In addition, the slope in experiment [6] was 0.00673 (inactive).
Consider `CCOc1nc(-c2ccccc2)ccc1-c1noc(-c2ccc(OC)c(OC)c2)n1`, for which the cell count in experiment [1] amounted to 418. For the same compound, the inhibition was 11.7% (inactive) in experiment [1], -27% (inactive) in experiment [3], 8.22% (inactive) in experiment [7] and 9.49% (inactive) in experiment [8]. Moreover, the inhibition of aggregation in experiment [2] is -27.9% (inactive). In addition, the nuclei count is 99.7% in experiment [2] and 107% in experiment [3]. The fluorescence slope in experiment [4] was -0.385 (inactive). For the same compound, the NADPH fluorescence slope in experiment [5] is 5.6e-06 (inactive). Moreover, the slope in experiment [6] is 0.0092 (inactive).
Take `COc1cccc(NC(=O)COC(=O)c2cccnc2)c1`: in experiment [1], the cell count is 354. Further, the inhibition was -1.6% (inactive) in experiment [1], -15.5% (inactive) in experiment [3], 20.2% (inactive) in experiment [7] and 19.2% (inactive) in experiment [8]. The inhibition of aggregation in experiment [2] is -3.6% (inactive). The results for the nuclei count in experiment [2] and in experiment [3] were 105% and 108%, respectively. In addition, the fluorescence slope in experiment [4] is -0.503 (inactive). In addition, the NADPH fluorescence slope in experiment [5] was -6.6e-05 (inactive). Moreover, the slope in experiment [6] is 0.0053 (inactive).
As for `CCCCn1nc(C(=O)N2CCc3ccccc32)c2ccccc2c1=O`, in experiment [1], the cell count was 423. Moreover, the inhibition in experiment [1] was -9% (inactive); in experiment [3] it was 36.5% (inactive); in experiment [7] it was -1.51% (inactive); in experiment [8], 20.2% (inactive). The inhibition of aggregation in experiment [2] was -20.9% (inactive). Further, the nuclei count is 112% in experiment [2] and 41.8% in experiment [3]. Besides, the fluorescence slope in experiment [4] is -0.473 (inactive). Moreover, the NADPH fluorescence slope in experiment [5] is 2e-05 (inactive). Also, in experiment [6], the slope is 0.0045 (inactive).
Regarding `CC(C)CCN1CC(C(=O)NCc2ccccc2)CC1=O` (centres undefined), the cell count in experiment [1] turned out to be 538. Besides, the inhibition in experiment [1] was 2.2% (inactive); in experiment [3], -57.7% (inactive); in experiment [7], 30.7% (inactive); in experiment [8], 14.3% (inactive). The inhibition of aggregation in experiment [2] was 2.7% (inactive). In addition, the results for the nuclei count in experiment [2] and in experiment [3] were 121% and 108%, respectively. Besides, in experiment [4], the fluorescence slope was -0.288 (inactive). In experiment [5], the NADPH fluorescence slope is -1.6e-05 (inactive). The slope in experiment [6] is 0.00611 (inactive).
For the compound `Cc1nc2ccccc2c2oc(C(=O)N3CCN(C(=O)c4ccco4)CC3)cc12`, the cell count in experiment [1] worked out at 784. Besides, the inhibition is 11.3% (inactive) in experiment [1], 4.8% (inactive) in experiment [3], 6.87% (inactive) in experiment [7] and 12.8% (inactive) in experiment [8]. The inhibition of aggregation in experiment [2] was 0% (inactive). For the same compound, the nuclei count was 65.6% in experiment [2] and 98.3% in experiment [3]. The fluorescence slope in experiment [4] is -0.585 (inactive). Moreover, the NADPH fluorescence slope in experiment [5] is -1.4e-05 (inactive). Besides, the slope in experiment [6] is 0.00761 (inactive).
Take `COc1ccc(S(=O)(=O)N2CCN(CC(=O)Nc3ccc(F)c(F)c3)CC2)cc1`: in experiment [1], the cell count was found to be 322. Further, the inhibition in experiment [1] was -7.6% (inactive); in experiment [3], -62.9% (inactive); in experiment [7] it was 22.7% (inactive); in experiment [8], 32% (inactive). For the same compound, the inhibition of aggregation in experiment [2] is 9.7% (inactive). Moreover, the nuclei count was determined as 94.6% in experiment [2] and 97.3% in experiment [3]. The fluorescence slope in experiment [4] is -0.51 (inactive). In experiment [5], the NADPH fluorescence slope was -2.7e-05 (inactive). For the same compound, the slope in experiment [6] is 0.00502 (inactive).
As for `COC(=O)Cc1cc(=O)[nH]c(Nc2nc3ccccc3o2)n1`, the cell count in experiment [1] turned out to be 354. Further, the inhibition was -1.4% (inactive) in experiment [1], -125% (inactive) in experiment [3], -2.52% (inactive) in experiment [7] and -64.7% (inactive) in experiment [8]. Besides, the inhibition of aggregation in experiment [2] is -11.1% (inactive). Moreover, the figures for the nuclei count in experiment [2] and in experiment [3] were 108% and 112%, respectively. Besides, the fluorescence slope in experiment [4] is -0.268 (inactive). Besides, the NADPH fluorescence slope in experiment [5] is -3.1e-06 (inactive). Further, in experiment [6], the slope was 0.00603 (inactive).
As to `CCn1c(SCC(=O)Nc2cccc(C)c2)nc2c(c1=O)SC(C)C2` (centres undefined), the cell count in experiment [1] came out at 576. Besides, the inhibition in experiment [1] was -3.4% (inactive); in experiment [3], -11.7% (inactive); in experiment [7], 12.1% (inactive); in experiment [8], 25.9% (inactive). Besides, the inhibition of aggregation in experiment [2] is 40.7% (inactive). The nuclei count in experiment [2] worked out at 85.6%; in experiment [3], 86%. The fluorescence slope in experiment [4] was -0.537 (inactive). In addition, the NADPH fluorescence slope in experiment [5] is -4.6e-05 (inactive). For the same compound, the slope in experiment [6] is 0.00615 (inactive).
In the case of `O=C(NCC1CCCO1)C1CCN(S(=O)(=O)c2cccc3cccnc23)CC1` (centres undefined), in experiment [1], the cell count stood at 651. Also, the inhibition in experiment [1] is -5% (inactive); in experiment [3] it was -63.2% (inactive); in experiment [7], 10.7% (inactive); in experiment [8], 25.3% (inactive). For the same compound, the inhibition of aggregation in experiment [2] was 6.8% (inactive). Besides, the nuclei count is 104% in experiment [2] and 114% in experiment [3]. Further, the fluorescence slope in experiment [4] was -0.516 (inactive). Further, in experiment [5], the NADPH fluorescence slope is 1.4e-05 (inactive). Besides, in experiment [6], the slope is 0.00614 (inactive).
In the case of `COc1ccc(N2CCN(Cc3cc(=O)oc4cc(C)c(Cl)c(C)c34)CC2)cc1`, in experiment [1], the cell count worked out at 604. Besides, the inhibition was 0.3% (inactive) in experiment [1], 19% (inactive) in experiment [3], 17.9% (inactive) in experiment [7] and 12% (inactive) in experiment [8]. Moreover, the inhibition of aggregation in experiment [2] was 8.9% (inactive). In addition, the values for the nuclei count in experiment [2] and in experiment [3] were 104% and 93.1%, respectively. The fluorescence slope in experiment [4] is -0.388 (inactive). Further, in experiment [5], the NADPH fluorescence slope was 1.5e-05 (inactive). In addition, the slope in experiment [6] is 0.00505 (inactive).
As for `CC1(C)C(=O)Nc2ccccc2N1C(=O)COC(=O)Cn1cnc2ccccc2c1=O`, in experiment [1], the cell count is 465. Further, the inhibition was 2.5% (inactive) in experiment [1], -67.7% (inactive) in experiment [3], 7.38% (inactive) in experiment [7] and 20.1% (inactive) in experiment [8]. Further, in experiment [2], the inhibition of aggregation was -1.8% (inactive). The figures for the nuclei count in experiment [2] and in experiment [3] were 107% and 116%, respectively. In experiment [4], the fluorescence slope was -0.364 (inactive). For the same compound, in experiment [5], the NADPH fluorescence slope is -1.3e-05 (inactive). In experiment [6], the slope was 0.00422 (inactive).
On to `O=C(CN(Cc1ccc2c(c1)OCO2)C(=O)CNS(=O)(=O)c1ccccc1)NCc1ccco1`, for which the cell count in experiment [1] was 869. Besides, the inhibition in experiment [1] was 9% (inactive); in experiment [3], -3.6% (inactive); in experiment [7] it was 15.7% (inactive); in experiment [8] it was 36.2% (inactive). Besides, the inhibition of aggregation in experiment [2] was -9.2% (inactive). Also, the nuclei count came to 108% in experiment [2] and 98.7% in experiment [3]. Moreover, the fluorescence slope in experiment [4] is -0.356 (inactive). In addition, the NADPH fluorescence slope in experiment [5] was 8e-07 (inactive). Moreover, the slope in experiment [6] is 0.00553 (inactive).
